Laboratory results published in PubChem BioAssay (EPA / NIEHS).
More than one record can exist for a structure, and the calls need not agree. Active and inactive are the calls of the source. How the source made its calls: active means hit-call score of the fitted dose curve at least 0.9, where 1 is the maximum; inactive means score below 0.9.

Assay: CCTE_Shafer_MEA_acute_per_burst_spike_number_mean: CCTE's Neural Acute Assay for Average Number of Spikes Per Burst, Shafer Lab (AID 2284015);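 further: hits are decreases in mean spikes per burst versus baseline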
Protocol: CCTE_Shafer_MEA_acute assay is conducted using Axion Biosystems 48 well microelectrode array (MEA) plates and Maestro recording system. Each well of the MEA plate contains a grid of 16 microelectrodes embedded in the culture surface. Electrically active cells, such as neurons, can be cultured over the electrodes, and electrical activity in these cells can be recorded extracellularly. The spontaneous firing of neurons is captured from each electrode on a microsecond timescale providing both temporally and spatially precise data. […] The CCTE_Shafer_MEA_acute assay uses primary cultures of rat cortical neurons. As these cultures mature over time, neural networks develop functional activity and form cohesive networks in which electrical activity can be highly coordinated. Baseline 40-minute recordings are made on days post-plating 13 or 15, followed by a secondary 40-minute recording after chemical exposure.CCTE_Shafer_MEA_acute_per_burst_spike_number_mean is a component of the CCTE_Shafer_MEA_acute assay. It measures the average number of spikes (action potential firings) in a single-electrode burst (temporally-clustered group of spikes) during a recording in a microelectrode array (MEA) using Axion Biosystems Maestro 768 channel amplifier with the AxIS adaptive spike detector. The recordings before and after chemical treatment are used to calculate a percent change in the mean number of spikes per burst in each well.Data from the assay component CCTE_Shafer_MEA_acute_per_burst_spike_number_mean was analyzed into 1 assay endpoint. This assay endpoint, CCTE_Shafer_MEA_acute_per_burst_spike_number_mean, was analyzed in the negative analysis fitting direction relative to DMSO as the negative control and baseline of activity. Using a type of functional reporter, gain or loss-of-signal activity can be used to understand electrical activity.
Spontaneous activity in the cortical cultures was recorded using an Axion Biosystems Maestro 768 channel amplifier and Axion Integrated Studios (AxIS) v1.8 (or later) software. The amplifier recorded from all channels simultaneously (gain = 1200 x; sampling rate = 12.5 kHz/channel): raw signals were filtered with a Butterworth band-pass filter (300-5000 Hz), which filters out slower local field potentials leaving only fast potentials, i.e., "spikes", arising from extracellular currents associated with action potentials (Pine 2006; Wheeler and Nam 2011). On-line spike detection of filtered signals was conducted with the AxIS adaptive spike detector, using a threshold of 8x the root mean squared (rms) noise on each channel. Any electrodes with rms noise levels greater than 5 uV were grounded (e.g., no data were recorded). Once grounded, an electrode was grounded for the duration of the experiment. All recordings were conducted at 37 C. Wells were deemed usable if on the day of the exposure >/= 10 electrodes were active (defined as >/= 5 spikes/min). On DIV 13 or 15, a minimum of three wells from one cortical culture preparation were treated with each compound (0.03-40 uM). Prior to recording baseline activity, each mwMEA plate was placed in the Maestro at 37 C and allowed to sit for 20 min while firing rates stabilized. Baseline activity (40 min) was recorded before the addition of each compound. An additional 40 min of spontaneous activity was recorded in the presence of each compound. Changes in network parameters relative to baseline were assessed following compound treatment.

Row | SMILES | outcome | AC50
1 | COP(N)(=O)SC (centres undefined) | inactive | –
2 | CCNc1nc(Cl)nc(NC(C)C)n1 | inactive | –
3 | CO/C=C(/C(=O)OC)c1ccccc1Oc1cc(Oc2ccccc2C#N)ncn1 | inactive | –
4 | CNC(=O)ON=CC(C)(C)SC | inactive | –
5 | N#CC(CCc1ccc(Cl)cc1)(Cn1cncn1)c1ccccc1 (centres undefined) | inactive | –
6 | N#Cc1nn(-c2c(Cl)cc(C(F)(F)F)cc2Cl)c(N)c1S(=O)C(F)(F)F (centres undefined) | inactive | 1.87 µM (active)
7 | Cc1ccc(-c2c(Cl)nc(C#N)n2S(=O)(=O)N(C)C)cc1 | inactive | –
8 | CCOP(=S)(OCC)SCn1c(=O)oc2cc(Cl)ccc21 | inactive | –
9 | CCCC1COC(Cn2cncn2)(c2ccc(Cl)cc2Cl)O1 (centres undefined) | – | 20 µM (active)
10 | C=CCC1=C(C)C(OC(=O)C2C(C=C(C)C)C2(C)C)CC1=O (centres undefined) | inactive | 2.93 µM (active)
11 | C=CCC1=C(C)[C@@H](OC(=O)[C@@H]2[C@@H](C=C(C)C)C2(C)C)CC1=O | inactive | –
12 | CCCN(CCC)c1c([N+](=O)[O-])cc(S(N)(=O)=O)cc1[N+](=O)[O-] | inactive | –
13 | CC(C)(C)c1ccc(CSc2cnn(C(C)(C)C)c(=O)c2Cl)cc1 | – | 3.63 µM (active)
14 | CCCCNC(=O)OCC#CI | inactive | –
15 | CC(C)Oc1cc(-n2nc(C(C)(C)C)oc2=O)c(Cl)cc1Cl | inactive | –
16 | Cc1c(F)c(F)c(COC(=O)C2C(/C=C(\Cl)C(F)(F)F)C2(C)C)c(F)c1F (centres undefined) | – | 1.76 µM (active)
17 | O=C(O)c1nc(Cl)ccc1Cl | inactive | –
18 | CON(C)C(=O)Nc1ccc(Cl)c(Cl)c1 | inactive | –
19 | C#CCOS(=O)OC1CCCCC1Oc1ccc(C(C)(C)C)cc1 (centres undefined) | – | 33.6 µM (active)
20 | CC(Oc1ccc(Cl)cc1Cl)C(=O)O (centres undefined) | inactive | –
21 | OC(c1ccc(Cl)cc1)(c1cncnc1)c1ccccc1Cl (centres undefined) | – | 5 µM (active)
22 | COC(=O)C(C)Oc1ccc(Oc2ccc(Cl)cc2Cl)cc1 (centres undefined) | inactive | –
23 | CS/C(C)=N/OC(=O)N(C)SN(C)C(=O)O/N=C(\C)SC | inactive | –
24 | CC1COC(Cn2cncn2)(c2ccc(Oc3ccc(Cl)cc3)cc2Cl)O1 (centres undefined) | inactive | –
25 | COC(=O)N(OC)c1ccccc1COc1ccn(-c2ccc(Cl)cc2)n1 | – | 2.16 µM (active)
26 | COc1ccc(C(c2ccc(OC)cc2)C(Cl)(Cl)Cl)cc1 | inactive | –
27 | Fc1ccc(Oc2ccnc3cc(Cl)cc(Cl)c23)cc1 | inactive | –
